Bioassay records from PubChem BioAssay.
HPGD inh: blocks human HPGD enzyme activity. Potency, µM, most hits filed as inhibitors. purified HPGD, NADH fluorescence kinetic, PGE2 substrate. hit rate 4.3% among 150,000. AID 894; active = well fitted inhibition curve with a large enough effect, not every such curve was filed as active; inconclusive = small, poorly fitted or top-dose-only effect, or another doubt; inactive = no such curve, though single readings can be large or run the other way
Target sequence (P15428 whole entry, looked up): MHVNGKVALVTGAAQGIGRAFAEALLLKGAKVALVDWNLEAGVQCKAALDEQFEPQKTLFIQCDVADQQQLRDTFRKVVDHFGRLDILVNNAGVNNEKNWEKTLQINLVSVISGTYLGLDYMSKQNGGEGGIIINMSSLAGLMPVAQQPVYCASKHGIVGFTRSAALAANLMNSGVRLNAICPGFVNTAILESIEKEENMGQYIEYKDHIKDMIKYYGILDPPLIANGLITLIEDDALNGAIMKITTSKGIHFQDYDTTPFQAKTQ
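20 nM HPGD preincubated 15 min at room temperature with compound in 50 mM Tris-HCl pH 8, 0.01% Tween 20. Started with 1 mM NAD+ and 30 uM prostaglandin E2; NADH fluorescence (360/450 nm) read 5 times over 30-s intervals, last minus first.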
GLA inh pH 4.5: alpha-galactosidase A (human) inhibition, pH 4.5 | 230,000 tested, under 10 active | purified enzyme, 4-MU-alpha-Gal fluorescence, pH 4.5 | AID 1467 | activity change, negative = inhibition, % at 105 µM
Target sequence (P06280 whole entry, looked up): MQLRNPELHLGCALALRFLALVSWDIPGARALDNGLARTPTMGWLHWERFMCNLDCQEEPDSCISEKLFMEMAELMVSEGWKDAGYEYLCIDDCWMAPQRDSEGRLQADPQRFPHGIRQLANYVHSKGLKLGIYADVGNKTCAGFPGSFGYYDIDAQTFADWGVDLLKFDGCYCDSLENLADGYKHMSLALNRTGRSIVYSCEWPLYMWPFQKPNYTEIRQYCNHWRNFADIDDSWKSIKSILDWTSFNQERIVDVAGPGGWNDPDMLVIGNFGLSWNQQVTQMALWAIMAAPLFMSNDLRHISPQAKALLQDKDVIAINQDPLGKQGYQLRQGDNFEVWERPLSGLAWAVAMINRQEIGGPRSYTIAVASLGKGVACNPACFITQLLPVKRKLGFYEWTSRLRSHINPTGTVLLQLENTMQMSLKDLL
GLA spleen mod: alpha-galactosidase A (human) modulation; Potency, µM (titrated, usually from 80 µM), usual class: inhibitors; human spleen homogenate, 4MU-alpha-Gal fluorescence, 40 min; hit rate 0.008% among 240,000
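Fluorogenic readout (Ex 365/Em 440 nm) of 4-methylumbelliferone released from 1 mM 4-MU-alpha-galactoside by spleen homogenate, 40 min at 37C, pH 5.0. Data normalized to no-enzyme and enzyme controls; Hill-equation AC50 from compound titrations.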
ALOX12 inhib: blocks human 12-lipoxygenase activity; P18054; purified 12-hLO, xylenol orange hydroperoxide absorbance; Potency, µM (titrated, usually from 57.1 µM), actives largely listed as inhibitors; hit rate 0.12% among 150,000; also: nearly all actives have a fitted effect of over 55% in size
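Purified human 12hLO (150 nM), preincubated 15 min with compound, then 40 uM arachidonic acid for 30 min, room temperature, Hepes pH 7.0 with 0.01% Triton X-100. Hydroperoxide detected by ferrous iron/xylenol orange; 573/405 nm absorbance ratio gives reaction progress.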
PNC inhibitor: inhibitors of perinucleolar compartment assembly; PC3M PTB-GFP, PNC prevalence imaging, 16 h; active compounds read low; activity change (PNC), negative = inhibition, % at 10 µM; hit rate 3.1% among 140,000; AID 2417;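 active = readout at or below -70, meaning at least 70% loss of cells showing the perinucleolar compartment, a nuclear body marking cancer cells; inconclusive = readout between -30 and a set limit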
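Compounds are pinned in duplicate onto adhered PC3M cells stably expressing GFP-tagged PTB and incubated 16 h at 37 C. Cells are then fixed, nuclei stained with Hoechst, and PNC-positive cells counted.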
ALDH1A1 inh: inhibitors of human aldehyde dehydrogenase 1A1 | hit rate 7.3% among 220,000 | Potency, µM (top dose mostly 75.3 µM), most hits filed as inhibitors | P00352 | AID 1030 | Purified ALDH1A1, NADH fluorescence, propionaldehyde substrate; active = well fitted inhibition curve with a large enough effect, not every such curve was filed as active; inconclusive = small, poorly fitted or top-dose-only effect, or another doubt; inactive = no such curve, though single readings can be large or run the other way
A number is an active result; n = inactive; u = inconclusive; x = no result given; ! = a repeat was not active; [ ] = another dose, or the depositor's remark. In the library only some 10% were active in any assay of this set; here they are far more common. Unless noted, calls follow the shape of the dose curve; as a rule, active = well fitted curve in the direction sought with a large enough effect; inconclusive = small, poorly fitted or top-dose-only effect, or another doubt; inactive = no such curve, though single readings can be large; an effect the other way counts as inactive or inconclusive.

SMILES	HPGD inh	GLA inh pH 4.5	GLA spleen mod	ALOX12 inhib	PNC inhibitor	ALDH1A1 inh
Clc1ccc(OCCn2cnc(Cl)c2Cl)cc1	x	n	n	x	x	x
COc1ccc(NC(=O)c2cccs2)cc1	n	n	n	n	n	n
COc1cc(C)nc(Nc2nc(C)c(C(C)=O)s2)n1	x	n	n	n	n	1.6µM
CCN(C(=O)CSc1nc2nc(C)cc(C)n2n1)c1ccccc1	14µM	n	n	n	n	u
Cc1cc(C)c2c(=O)[nH]n(C(C)C)c2n1	n	n	n	n	u	u
O=C(CCCc1nc(-c2ccccc2)no1)NCc1cccnc1	n	n	n	n	n	14.1µM
O=C(NCc1ccc2c(c1)OCO2)O[C@@H]1C(=O)c2cc(Br)ccc2O[C@H]1c1ccc2c(c1)OCO2	n	n	n	x	x	n
CCOc1ccc(Nc2n[nH]c(=S)s2)cc1	x	n	n	n	n	1.3µM
COc1ccccc1-c1cc(NCc2cccc(C)c2)ncn1	x	x	n	x	x	n
Cc1nc(C(=O)NNC(=O)c2ccc(Cl)cc2)c(C(F)(F)F)o1	x	n	n	x	x	x
NC(=O)c1cccc(N)c1	u	n	n	n[0.00818 µM]	x	u
COC(=O)CCCC1=CC2=C(c3ccccc3)C(=O)C(C)(OC(=O)C3CCCC3)C(=O)C2=CN1CCc1ccccn1 (stereo not drawn)	n	n	n[17.5 µM]	n[11.4 µM]	x	u
COc1ccc(N2CCC(CNS(=O)(=O)c3cccc(C(F)(F)F)c3)C2)cc1 (stereo not drawn)	n	n	n	n	n	8.9µM
NNC(=O)c1sccc1OCc1ccc(F)cc1	x	n	n	x	x	10µM
CN=CC1=C(O)c2ccccc2C1=O	n	n	n	n	n	n
CC(C)c1ccc(/C=N/Nc2ccc(C(=O)O)cc2)cc1	14µM	n	n	n	n	u
COc1ccc(C2C(C(=O)N3CCOCC3)CCC(=O)N2c2ccc(OC)cc2)cc1 (stereo not drawn)	n	n	n	n	u	14µM
O=C(c1cnc2n(c1=O)CCS2)N(c1ccccc1)C1CCCCC1	n	n	n	n	-106	n
COC(=O)Cn1cc([N+](=O)[O-])nc1C	x	n	n	x	x	n
CCc1nnc(NS(=O)(=O)c2ccc(NC(=S)NC(=O)/C=C/c3ccc(C(C)C)cc3)cc2)s1	25µM	n	n	16µM	n	n
COc1ccc2c3c(ccc2c1)N[C@H](C(=O)O)CC3	u	x	x	n[11.4 µM]	x	u
COc1ccc(NC(=S)N(CCCN2CCOCC2)Cc2cn(C)c3ccccc23)cc1	n	n	n	n	u	0.562µM
O=C(/C=C/c1ccc2c(c1)OCO2)NCc1ccncc1	x	n	n	x	x	x
CC(C)CNC(=S)NC(=O)c1ccccc1Cl	n	n	n	n	-134	n
CN(C)CCNCCN	n	x	x	n[11.4 µM]	x	n[13.5 µM]
SMILES	HPGD inh	GLA inh pH 4.5	GLA spleen mod	ALOX12 inhib	PNC inhibitor	ALDH1A1 inh
Cc1cc2cc(CN(Cc3cccs3)C(=S)NCc3ccco3)c(=O)[nH]c2cc1C	u	n	n	n	n	u
Cc1cc(C)cc(NC(=O)Cn2cc3c(n2)CCCCC3)c1	20µM	n	n	n	n	n
CCOc1ccc(C(=O)c2cnc3ccccc3c2N2CCN(CC)CC2)cc1	x	n	n	x	x	8.9µM
O=C(C1=NNCC1c1ccccc1)C1OC1c1ccccc1 (stereo not drawn)	x	n	n	x	x	x
Cc1ccccc1C(=O)NCCSc1ccccc1	20µM	n	n	n	u	n
COc1cc(/C=C(\C#N)C(=O)NC2CCCCC2)ccc1OCc1ccc(C(=O)O)cc1	x	n	n	x	x	14µM
COc1ccccc1COn1c(=O)c(-c2ccco2)[n+]([O-])c2ccccc21	x	n	n	x	x	22µM
COc1cc(C(=O)N2CCN=C2c2ccccc2)cc(OC)c1OC	n	n	n	n	-100	n
Oc1cc(Cc2ccccc2)cnc1CN1CCCCC1	25µM	n	n	n	n	25µM
O=C(Nc1ccccc1C(=O)O)c1cncc(Br)c1	n	n	n	n	n	14µM
CN(CC(=O)NCc1ccccn1)S(=O)(=O)c1ccc(Br)cc1	x	n	n	x	x	n
O=C(Cc1cccs1)NNC(=S)NC(=O)c1ccccc1	n	n	n	n	n	u
O=C(COc1ccc([N+](=O)[O-])cc1)Nc1ccc(C(=O)Nc2ccccc2C(=O)O)cc1	x	n	n	x	x	12.6µM
COc1ccc(C2CC(=O)N3CN(c4ccc(C)c(Cl)c4)CSC3=C2C#N)cc1 (stereo not drawn)	u	n	n	n	n	3.16µM
FC(F)(F)c1nc(NCC2CCCO2)c2nnn(Cc3ccccc3Cl)c2n1 (stereo not drawn)	x	n	n	x	x	n
COc1c(O)cc2oc3cc(O)c(CC=C(C)C)c(O)c3c(=O)c2c1CC=C(C)C	28µM!	n	n	u	x	n
COc1cc(C(C(=O)NC2CCCCC2)N(Cc2ccco2)C(=O)c2cnccn2)cc(OC)c1OC (stereo not drawn)	x	n	n	x	x	n
COC(=O)COc1ccc(/C=C2/SC(=O)N(CC(=O)N3CCCC3)C2=O)cc1Br	n	n	n	n	n	n
COc1ccccc1N1C(=O)c2ccc(C(=O)Nc3nccs3)cc2C1=O	x	n	n	x	x	u
Cn1c2c(c(=O)c3ccccc31)C[C@@H](O)C(C)(C)O2	n	n	n	x	x	n
CC(C)CNC(=O)NC(=O)COC(=O)Cn1cnc2ccccc2c1=O	x	n	n	x	x	n
C/C(=N\NC(=O)CNc1ccccc1)c1ccccc1	x	n	n	x	x	n
COCCN1C(=O)/C(=C/c2ccc(N3CCCC3)cc2)SC1=S	x	n	n	x	x	n
Cc1c2c(nc3c(C(=O)NC4CC4)cnn13)CCCC2	20µM	n	n	n	n	n
CC(C)(CCl)C(=O)Nc1ccc(C(F)(F)F)cc1	x	n	n	x	x	n
SMILES	HPGD inh	GLA inh pH 4.5	GLA spleen mod	ALOX12 inhib	PNC inhibitor	ALDH1A1 inh
O=C(COc1ccc(/C=C\[N+](=O)[O-])cc1)N1CCOCC1	x	n	n	x	x	14µM
COc1ccc([C@@H]2CC(=O)c3c(O)cc(O[C@@H]4O[C@H](CO)[C@@H](O)[C@H](O)[C@H]4O[C@@H]4O[C@@H](C)[C@H](O)[C@@H](O)[C@H]4O)cc3O2)cc1	x	x	n	x	x	x
Cc1ccc2c(c1Br)/C(=N/N1C(=O)c3ccccc3C1=O)C(=O)N2	n	n	n	n	n	0.75µM
CCC(=Cc1ccc(CC)cn1)CC	x	n	n	x	x	n
CC(C)(C)NS(=O)(=O)c1cnc(Cl)c(Cl)c1	n	n	n	n	n	32µM
COc1ccc(/C=C(\C#N)C(=O)Nc2cccnc2)cc1	n	n	n	n	n	n
CCOC(=O)c1nnn(-c2nonc2N)c1CN1CCc2ccccc2C1	n	n	n	n	-83.2	u
